# Measurements reported in PubChem BioAssay (NCATS).
# Results filed as inconclusive are left out. A call without a number means that no potency is given here. A number with no mark means an inactive call. The source made the active and inactive calls. The call rests on the fitted dose curve; in most records, active means well fitted curve in the direction sought with a large enough effect; inconclusive means small, poorly fitted or top-dose-only effect, or another doubt; inactive means no such curve, though single readings can be large; an effect the other way counts as inactive or inconclusive.
# Tests used:
# [1] = molecular target: ATP-dependent 6-phosphofructokinase (Trypanosoma brucei brucei) (UniProt O15648); assay: qHTS Assay to Find Inhibitors of T. brucei phosphofructokinase: hit validation (AID 492961);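 further: luminescence reports ADP formed as PFK phosphorylates fructose-6-phosphate with ATP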
# How it was run: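 Percent activity derived from corrected luminescence, normalized between 0x and 1x enzyme controls, then fitted to concentration-response curves. Conditions: 1.25 nM PFK, 0.1 mM ATP, 0.5 mM F6P, 45 min RT.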
# [2] = qHTS profiling for inhibitors of Plasmodium falciparum proliferation (AID 504749); further: potency means the concentration at half of the fitted maximal effect; on all read-outs here: nearly all actives have a fitted effect of over 60% in size; conditions: P. falciparum in erythrocytes, SYBR Green DNA, 72 h; for activity, negative = inhibition: at 28.7 µM (top of the series)
# How it was run: (§1)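 Quantitative HTS: compounds pinned into medium, infected erythrocytes added (0.3% parasitemia, 2.5% hematocrit), 72 h culture at 37 C under 5% CO2. Saponin/Triton lysis with SYBR Green I, overnight RT, then fluorescence read.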
# 3D7 = assay: as above; conditions: P. falciparum in erythrocytes, SYBR Green DNA, 72 h; series mostly up to 28.7 µM
# How it was run: as §1
# AA1029 = assay: as above; conditions: P. falciparum in erythrocytes, SYBR Green DNA, 72 h; series mostly up to 28.7 µM
# How it was run: as §1
# AS120 = assay: as above; conditions: P. falciparum in erythrocytes, SYBR Green DNA, 72 h; series mostly up to 28.7 µM
# How it was run: as §1
# ATS189 = assay: as above; conditions: P. falciparum in erythrocytes, SYBR Green DNA, 72 h; series mostly up to 28.7 µM
# How it was run: as §1
# CP185 = assay: as above; conditions: P. falciparum in erythrocytes, SYBR Green DNA, 72 h; series mostly up to 28.7 µM
# How it was run: as §1
# CP191 = assay: as above; conditions: P. falciparum in erythrocytes, SYBR Green DNA, 72 h; series mostly up to 28.7 µM
# How it was run: as §1
# CP211 = assay: as above; conditions: P. falciparum in erythrocytes, SYBR Green DNA, 72 h; series mostly up to 28.7 µM
# How it was run: as §1
# CP217 = assay: as above; conditions: P. falciparum in erythrocytes, SYBR Green DNA, 72 h; series mostly up to 28.7 µM
# How it was run: as §1
# CP238 = assay: as above; conditions: P. falciparum in erythrocytes, SYBR Green DNA, 72 h; series mostly up to 28.7 µM
# How it was run: as §1
# CP252 = assay: as above; conditions: P. falciparum in erythrocytes, SYBR Green DNA, 72 h; series mostly up to 28.7 µM
# How it was run: as §1
# CP262 = assay: as above; conditions: P. falciparum in erythrocytes, SYBR Green DNA, 72 h; series mostly up to 28.7 µM
# How it was run: as §1
# CP265 = assay: as above; conditions: P. falciparum in erythrocytes, SYBR Green DNA, 72 h; series mostly up to 28.7 µM
# How it was run: as §1
# CP286 = assay: as above; conditions: P. falciparum in erythrocytes, SYBR Green DNA, 72 h; series mostly up to 28.7 µM
# How it was run: as §1
# Dd2 = assay: as above; conditions: P. falciparum in erythrocytes, SYBR Green DNA, 72 h; series mostly up to 28.7 µM
# How it was run: as §1
# FAB9 = assay: as above; conditions: P. falciparum in erythrocytes, SYBR Green DNA, 72 h; series mostly up to 28.7 µM
# How it was run: as §1
# N140 = assay: as above; conditions: P. falciparum in erythrocytes, SYBR Green DNA, 72 h; series mostly up to 28.7 µM
# How it was run: as §1
# P94_40 = assay: as above; conditions: P. falciparum in erythrocytes, SYBR Green DNA, 72 h; series mostly up to 28.7 µM
# How it was run: as §1
# TAB109 = assay: as above; conditions: P. falciparum in erythrocytes, SYBR Green DNA, 72 h; series mostly up to 28.7 µM
# How it was run: as §1
# ATP-dependent 6-phosphofructokinase (Trypanosoma brucei brucei), sequence (O15648 whole entry, looked up): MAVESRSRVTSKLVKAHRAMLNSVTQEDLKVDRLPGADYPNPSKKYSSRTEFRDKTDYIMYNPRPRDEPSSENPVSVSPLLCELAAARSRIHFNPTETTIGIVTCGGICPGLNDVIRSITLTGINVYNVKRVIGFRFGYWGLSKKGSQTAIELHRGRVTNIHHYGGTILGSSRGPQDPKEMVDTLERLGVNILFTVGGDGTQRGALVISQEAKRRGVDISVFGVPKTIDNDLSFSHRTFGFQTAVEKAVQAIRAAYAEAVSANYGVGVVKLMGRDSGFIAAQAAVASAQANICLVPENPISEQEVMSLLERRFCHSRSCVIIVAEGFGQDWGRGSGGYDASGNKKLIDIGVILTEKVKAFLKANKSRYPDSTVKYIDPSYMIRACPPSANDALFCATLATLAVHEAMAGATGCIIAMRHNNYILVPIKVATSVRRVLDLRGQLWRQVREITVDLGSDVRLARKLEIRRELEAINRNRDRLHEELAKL
smiles,measurement,setting,value
CCCC[C@H](O)c1ccccc1,Potency,[1],inactive
same,"activity, negative = inhibition",[2]; parasite line A,-2.26%
same,"activity, negative = inhibition",[2]; parasite line B,-1.87%
same,Potency,3D7,inactive
same,Potency,AA1029,inactive
same,Potency,AS120,inactive
same,Potency,ATS189,inactive
same,Potency,CP185,inactive
same,Potency,CP191,inactive
same,Potency,CP211,inactive
same,Potency,CP217,inactive
same,Potency,CP238,inactive
same,Potency,CP252,inactive
same,Potency,CP262,inactive
same,Potency,CP265,inactive
same,Potency,CP286,inactive
same,Potency,Dd2,inactive
same,Potency,FAB9,inactive
same,Potency,N140,inactive
same,Potency,P94_40,inactive
same,Potency,TAB109,inactive
CC(=O)OCC(=O)[C@@]1(O)CCC2C3CCC4=CC(=O)C=CC4(C)C3C(O)C[C@]21C (stereo not given in full),Potency,[1],inactive
same,"activity, negative = inhibition",[2]; parasite line A,8.28%
same,"activity, negative = inhibition",[2]; parasite line B,10.3%
same,Potency,3D7,inactive
same,Potency,AA1029,inactive
same,Potency,AS120,inactive
same,Potency,ATS189,inactive
same,Potency,CP185,inactive
same,Potency,CP191,inactive
same,Potency,CP211,inactive
same,Potency,CP217,inactive
same,Potency,CP238,inactive
same,Potency,CP252,inactive
same,Potency,CP262,inactive
same,Potency,CP265,inactive
same,Potency,CP286,inactive
same,Potency,Dd2,inactive
same,Potency,FAB9,inactive
same,Potency,N140,inactive
same,Potency,P94_40,inactive
same,Potency,TAB109,inactive
OCC1O[C@@H](O[C@@H]2C(CO)OC(O)C(O)C2O)C(O)C(O)C1O (stereo not given in full),Potency,[1],inactive
same,"activity, negative = inhibition",[2]; parasite line A,8.35%
same,"activity, negative = inhibition",[2]; parasite line B,4.55%
same,Potency,3D7,inactive
same,Potency,AA1029,inactive
same,Potency,AS120,inactive
same,Potency,ATS189,inactive
same,Potency,CP185,inactive
same,Potency,CP191,inactive
same,Potency,CP211,inactive
same,Potency,CP217,inactive
same,Potency,CP238,inactive
same,Potency,CP252,inactive
same,Potency,CP262,inactive
same,Potency,CP265,inactive
same,Potency,CP286,inactive
same,Potency,Dd2,inactive
same,Potency,FAB9,inactive
same,Potency,N140,inactive
same,Potency,P94_40,inactive
same,Potency,TAB109,inactive
NC[C@@H]1O[C@H](OC2[C@@H](CO)O[C@@H](OC3[C@H](O)[C@H](N)C[C@H](N)[C@H]3OC3O[C@H](CO)[C@@H](O)[C@H](O)[C@@H]3N)[C@H]2O)C(N)[C@H](O)[C@@H]1O (stereo not given in full),Potency,[1],inactive
same,"activity, negative = inhibition",[2]; parasite line A,11.9%
same,"activity, negative = inhibition",[2]; parasite line B,20%
same,Potency,3D7,inactive
same,Potency,AA1029,inactive
same,Potency,AS120,inactive
same,Potency,ATS189,inactive
same,Potency,CP185,inactive
same,Potency,CP191,inactive
same,Potency,CP211,inactive
same,Potency,CP217,inactive
same,Potency,CP238,inactive
same,Potency,CP252,inactive
same,Potency,CP262,inactive
same,Potency,CP265,inactive
same,Potency,CP286,inactive
same,Potency,Dd2,inactive
same,Potency,FAB9,inactive
same,Potency,N140,inactive
same,Potency,P94_40,inactive
same,Potency,TAB109,inactive
CCC(C(=O)O)C1OC(C(C)C(O)C(C)C(=O)C(CC)C2OC3(C=CC(O)C4(CCC(C)(C5CCC(O)(CC)C(C)O5)O4)O3)C(C)CC2C)C(C)CC1C (stereo not given),Potency,[1],inactive
same,Potency,[2]; parasite line A,141 nM (active)
same,Potency,[2]; parasite line B,158 nM (active)
same,Potency,3D7,100 nM (active)
same,Potency,AA1029,158 nM (active)
same,Potency,AS120,79.4 nM (active)
same,Potency,ATS189,158 nM (active)
same,Potency,CP185,224 nM (active)
same,Potency,CP191,100 nM (active)
same,Potency,CP211,67.5 nM (active)
same,Potency,CP217,178 nM (active)
same,Potency,CP238,199 nM (active)
same,Potency,CP252,141 nM (active)
same,Potency,CP262,536 nM (active)
same,Potency,CP265,224 nM (active)
same,Potency,CP286,141 nM (active)
same,Potency,Dd2,100 nM (active)
same,Potency,FAB9,282 nM (active)
same,Potency,N140,141 nM (active)
same,Potency,P94_40,70.8 nM (active)
same,Potency,TAB109,112 nM (active)
CCN1CCN(C(=O)NC(C(=O)NC2C(=O)N3C(C(=O)O)=C(CSc4nnnn4C)CSC23)c2ccc(O)cc2)C(=O)C1=O (stereo not given),Potency,[1],inactive
same,"activity, negative = inhibition",[2]; parasite line A,1.12%
same,"activity, negative = inhibition",[2]; parasite line B,-9.29%
same,Potency,3D7,inactive
same,Potency,AA1029,inactive
same,Potency,AS120,inactive
same,Potency,ATS189,inactive
same,Potency,CP185,inactive
same,Potency,CP191,inactive
same,Potency,CP211,inactive
same,Potency,CP217,inactive
same,Potency,CP238,inactive
same,Potency,CP252,inactive
same,Potency,CP262,inactive
same,Potency,CP265,inactive
same,Potency,CP286,inactive
same,Potency,Dd2,inactive
same,Potency,FAB9,inactive
same,Potency,N140,inactive
same,Potency,P94_40,inactive
same,Potency,TAB109,inactive
O=C1CC[C@H](C(=O)N[C@@H]2C[C@H]2c2ccccc2)N1,Potency,[1],inactive
same,"activity, negative = inhibition",[2]; parasite line A,10.5%
same,"activity, negative = inhibition",[2]; parasite line B,18.1%
same,Potency,3D7,inactive
same,Potency,AA1029,inactive
same,Potency,AS120,inactive
same,Potency,ATS189,inactive
same,Potency,CP185,inactive
same,Potency,CP191,inactive
same,Potency,CP211,inactive
same,Potency,CP217,inactive
same,Potency,CP238,inactive
same,Potency,CP252,inactive
same,Potency,CP262,inactive
same,Potency,CP265,inactive
same,Potency,CP286,inactive
same,Potency,Dd2,inactive
same,Potency,FAB9,inactive
same,Potency,N140,inactive
same,Potency,P94_40,inactive
same,Potency,TAB109,inactive
CC1OC(OC2CCC3(C)C(CCC4C3CC(O)C3(C)C(C5=CC(=O)OC5)CCC43O)C2)CC(O)C1OC1CC(O)C(OC2CC(O)C(OC3OC(CO)C(O)C(O)C3O)C(C)O2)C(C)O1 (stereo not given),Potency,[1],inactive
same,"activity, negative = inhibition",[2]; parasite line A,13.2%
same,"activity, negative = inhibition",[2]; parasite line B,-5.12%
same,Potency,3D7,inactive
same,Potency,AA1029,inactive
same,Potency,AS120,inactive
same,Potency,ATS189,inactive
same,Potency,CP185,inactive
same,Potency,CP191,inactive
same,Potency,CP211,inactive
same,Potency,CP217,inactive
same,Potency,CP238,inactive
same,Potency,CP252,inactive
same,Potency,CP262,inactive
same,Potency,CP265,inactive
same,Potency,CP286,inactive
same,Potency,Dd2,inactive
same,Potency,FAB9,inactive
same,Potency,N140,inactive
same,Potency,P94_40,inactive
same,Potency,TAB109,inactive
CC(c1ncncc1F)[C@](O)(Cn1cncn1)c1ccc(F)cc1F (stereo not given in full),Potency,[1],inactive
same,"activity, negative = inhibition",[2]; parasite line A,7.39%
same,"activity, negative = inhibition",[2]; parasite line B,-17.3%
same,Potency,3D7,inactive
same,Potency,AA1029,inactive
same,Potency,AS120,inactive
same,Potency,ATS189,inactive
same,Potency,CP185,inactive
same,Potency,CP191,inactive
same,Potency,CP211,inactive
same,Potency,CP217,inactive
same,Potency,CP238,inactive
same,Potency,CP252,inactive
same,Potency,CP262,inactive
same,Potency,CP265,inactive
same,Potency,CP286,inactive
same,Potency,Dd2,inactive
same,Potency,FAB9,inactive
same,Potency,N140,inactive
same,Potency,P94_40,inactive
same,Potency,TAB109,inactive
CO/N=C(/C(=O)N[C@@H]1C(=O)N2C(C(=O)O)=C(CSC(=O)c3ccco3)CSC12)c1csc(N)n1 (stereo not given in full),Potency,[1],inactive
same,"activity, negative = inhibition",[2]; parasite line A,2.76%
same,"activity, negative = inhibition",[2]; parasite line B,0.141%
same,Potency,3D7,inactive
same,Potency,AA1029,inactive
same,Potency,AS120,inactive
same,Potency,ATS189,inactive
same,Potency,CP185,inactive
same,Potency,CP191,inactive
same,Potency,CP211,inactive
same,Potency,CP217,inactive
same,Potency,CP238,inactive
same,Potency,CP252,inactive
same,Potency,CP262,inactive
same,Potency,CP265,inactive
same,Potency,CP286,inactive
same,Potency,Dd2,inactive
same,Potency,FAB9,inactive
same,Potency,N140,inactive
same,Potency,P94_40,inactive
same,Potency,TAB109,inactive
